The values below come from PubChem BioAssay AID1531 (NMMLSC, 2009).

Screen size: about 290,000 compounds; about 3,300 (1.1%) were called active. The entries come from a sample that favours actives as a whole. Unmarked numbers belong to inactive results. Cut-off read from the data, not from the text of the source: active = binding response below about 67% or above about 130%; inconclusive = no clear call, values can overlap the other calls; inactive = in between.

This assay deals with Mitogen-activated protein kinase kinase kinase 2 (Homo sapiens) (UniProt Q9Y2U5). The assay is described as follows: modulators of MEK5 binding to wildtype MEKK2, primary screen, biochemical, multiplex bead flow cytometry, Alexa488-MEK5 (AID 1531). The conditions noted are these: Alexa488-MEK5 binding to MEKK2 WT, at 10 µM, actives lie on both sides.
With `O=C(O)COc1ccccc1/C=C1\C(=O)NC(=O)N(CCC2=CCCCC2)C1=O`, the binding response (% of control) is -4% (active).

Consider `O=C1NC(=O)N(Cc2ccco2)C(=O)/C1=C\c1cccn1CCOc1ccccc1`, for which the binding response (% of control) was 110%.

On to `Cc1ccc2c(c1)=C/C(=C\c1c(O)[nH]c(=O)[nH]c1=O)C(=O)N=2`, for which the binding response (% of control) was 99%.

As to `N#Cc1ccc(Cn2cc(C(=O)c3ccco3)c3ccccc32)cc1`, the binding response (% of control) is 98%. With `CNCC(O)c1cc(F)c(OCc2ccccc2)c(OCc2ccccc2)c1F` (stereo not given), the binding response (% of control) is 141% (active).

As to `O=C1NC(=O)N(CCc2ccc(F)cc2)C(=O)/C1=C/C=C/c1ccccc1`, the binding response (% of control) is 97%. Regarding `COC(=O)N1C(c2ccccc2)C1c1ccccc1` (stereo not given), the binding response (% of control) was 101%.

With `COC(=O)C1=C(c2cc3ccccc3s2)C[C@@H]2CC[C@H]1N2C(=O)NCc1cccc2ccccc12`, the binding response (% of control) was 93%.

`CCCCCCCCCCCCn1ccc(=N)cc1`: the binding response (% of control) is 173% (active). `COC(=O)C1=C(c2cc3ccccc3o2)C[C@@H]2CC[C@H]1N2C(=O)NC1CCCCC1`: the binding response (% of control) is 101%. As to `c1ccc(CC2CCCCN2)cc1` (stereo not given), the binding response (% of control) was 107%.

For `c1ccc(CCNC2CCCCCC2)cc1`, the binding response (% of control) was 101%. With `CN(C)S(=O)(=O)c1cc(C(=O)N2CCC(C(=O)O)(c3ccccc3)CC2)ccc1Cl` the figure was 106%. As for `COc1ccc(-n2c(O)c(C(C)=Nc3ccc4c(c3)CCC4)c(=O)[nH]c2=O)cc1`, the figure is 99%; as for `CCOP(=S)(OCC)C(O)CCCCCn1c(=O)c(F)cn(C2CCCO2)c1=O` (stereo not given), 106%.
